Compounds without any hit were thinned out: in the full panel of roughly 79,000, 15% have a hit. A number with no mark means an inactive call. Calls of active or inactive are those of the source. No stated cut-off is given here; in the data, active means growth inhibition above about 70%; inactive means the rest.

The record followed here is PubChem BioAssay (NCI).

The nature of experiment [1]: NCI Yeast Anticancer Drug Screen. Data for the rad50 strain (AID 155).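 Further: 0% = growth of vehicle-only cultures of the same strain.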 To be noted: S. cerevisiae rad50 strain growth inhibition, active compounds read high. The gist of the method: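 DNA repair mutant yeast, compound exposure, growth read-out; inhibition is taken relative to vehicle.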
The nature of experiment [2]: NCI Yeast Anticancer Drug Screen. Data for the mec2-1 strain (AID 157). The following applies: S. cerevisiae mec2-1 strain, active compounds read high. The gist of the method:
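Yeast mec2-1 mutant treated with compound. Readout: growth inhibition vs vehicle controls.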

Experiment [3] can be described thus: NCI Yeast Anticancer Drug Screen. Data for the sgs1 mgt1 strain (AID 161).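 Further: 0% = growth of cultures given vehicle only.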 To be noted: S. cerevisiae sgs1 mgt1 strain, active compounds read high. The method in brief:
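Mutant yeast exposed to compound; growth scored against vehicle-only wells.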

Experiment [4] in a line: NCI Yeast Anticancer Drug Screen. Data for the cln2 rad14 strain (AID 165).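 Further: 0% = growth equal to vehicle treated cultures.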 To be noted: S. cerevisiae cln2 rad14 strain, active compounds read high. The method in brief: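 cln2 rad14 yeast strain; compound exposure; growth inhibition read vs vehicle controls.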
Experiment [5] can be described thus: NCI Yeast Anticancer Drug Screen. Data for the bub3 strain (AID 167). The following applies: S. cerevisiae bub3 mutant strain, active compounds read high. The gist of the method: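 In this screen, a yeast mutant lacking normal mitotic checkpoint function is challenged with compound. Relative growth versus vehicle gives the inhibition value.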
The nature of experiment [6]: NCI Yeast Anticancer Drug Screen. Data for the mlh1 rad18 strain (AID 175). To be noted: S. cerevisiae mlh1 rad18 strain growth inhibition, active compounds read high. The gist of the method: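 Yeast w/ defined DNA-repair lesions; compound exposure; growth vs vehicle controls → % inhibition.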
The mark [7] stands for this setting: at 5.0 µM (retest, dose inferred, filed as 0.5).
The mark [8] stands for this setting: at 50.0 µM (retest, dose inferred, filed as 5.0).

`Oc1cc(Cl)cc2c1-c1ccc(Cl)cc1C2O` (stereo not given): the growth inhibition in experiment [1] (setting [7]) is 9%; in experiment [1] (setting [8]) it was 97% (active); in experiment [1] (at 50.0 µM) it was 95.2% (active); in experiment [2] (setting [7]) it was 6%; in experiment [2] (setting [8]), 98% (active); in experiment [2] (at 50.0 µM) it was 91.2% (active). Besides, the growth inhibition was -4% in experiment [3] (setting [7]); 97% (active) in experiment [3] (setting [8]); 96.3% (active) in experiment [3] (at 50.0 µM); 28% in experiment [4] (setting [7]); 97% (active) in experiment [4] (setting [8]); 81.8% (active) in experiment [4] (at 50.0 µM). In addition, the growth inhibition in experiment [5] (setting [7]) is 31%; in experiment [5] (setting [8]) it was 97% (active); in experiment [5] (at 50.0 µM), 93.8% (active); in experiment [6] (setting [7]), 20%; in experiment [6] (setting [8]), 98% (active); in experiment [6] (at 50.0 µM) it was 95.5% (active).
Consider `C=CCC1=C(C)C(OC(=O)/C=C/c2ccccc2Cl)CC1=O` (stereo not given), for which the growth inhibition in experiment [1] (setting [7]) is 17%; in experiment [1] (setting [8]), 81% (active); in experiment [1] (at 50.0 µM), 86.2% (active); in experiment [2] (setting [7]), 0%; in experiment [2] (setting [8]), 88% (active); in experiment [2] (at 50.0 µM) it was 85.1% (active). Also, the growth inhibition in experiment [3] (setting [7]) is 13%; in experiment [3] (setting [8]) it was 88% (active); in experiment [3] (at 50.0 µM) it was 72.2% (active); in experiment [4] (setting [7]), -6%; in experiment [4] (setting [8]), 89% (active); in experiment [4] (at 50.0 µM), 69%. For the same molecule, the growth inhibition in experiment [5] (setting [7]) is 3%; in experiment [5] (setting [8]), 90% (active); in experiment [5] (at 50.0 µM), 95.4% (active); in experiment [6] (setting [7]), 8%; in experiment [6] (setting [8]), 89% (active); in experiment [6] (at 50.0 µM), 84.3% (active).
Turning to `Cn1c(=S)c2[nH]c(SCCN3CCOCC3)nc2n(C)c1=O`, the growth inhibition is 18% in experiment [1] (setting [7]); 81% (active) in experiment [1] (setting [8]); 98.5% (active) in experiment [1] (at 50.0 µM); 20% in experiment [2] (setting [7]); 70% (active) in experiment [2] (setting [8]); 99.5% (active) in experiment [2] (at 50.0 µM). Further, the growth inhibition was 31% in experiment [3] (setting [7]); 72% (active) in experiment [3] (setting [8]); 99.4% (active) in experiment [3] (at 50.0 µM); 3% in experiment [4] (setting [7]); 59% in experiment [4] (setting [8]); 61% in experiment [4] (at 50.0 µM). Also, the growth inhibition in experiment [5] (setting [7]) is 30%; in experiment [5] (setting [8]), 83% (active); in experiment [5] (at 50.0 µM), 99% (active); in experiment [6] (setting [7]), 15%; in experiment [6] (setting [8]), 90% (active); in experiment [6] (at 50.0 µM), 98.7% (active).
With `CC(=O)/C=N/Nc1ccccc1`, the growth inhibition is 15% in experiment [1] (setting [7]); 20% in experiment [1] (setting [8]); 42.1% in experiment [1] (at 50.0 µM); 3% in experiment [2] (setting [7]); 7% in experiment [2] (setting [8]); 3.5% in experiment [2] (at 50.0 µM). Further, the growth inhibition in experiment [3] (setting [7]) was -9%; in experiment [3] (setting [8]) it was 11%; in experiment [3] (at 50.0 µM) it was 33%; in experiment [4] (setting [7]) it was 0%; in experiment [4] (setting [8]), -8%; in experiment [4] (at 50.0 µM) it was -9.5%. Moreover, the growth inhibition in experiment [5] (setting [7]) is -1%; in experiment [5] (setting [8]), 3%; in experiment [5] (at 50.0 µM), 7.2%; in experiment [6] (setting [7]) it was 14%; in experiment [6] (setting [8]), 32%; in experiment [6] (at 50.0 µM), 58.6%.
For `C1=C(c2ccccc2)OC(c2ccccc2)=C[P+]1(c1ccccc1)c1ccccc1`, the growth inhibition was 96% (active) in experiment [1] (setting [7]); 98% (active) in experiment [1] (setting [8]); 92.1% (active) in experiment [1] (at 50.0 µM); 98% (active) in experiment [2] (setting [7]); 99% (active) in experiment [2] (setting [8]); 90.8% (active) in experiment [2] (at 50.0 µM). For the same molecule, the growth inhibition in experiment [3] (setting [7]) is 99% (active); in experiment [3] (setting [8]) it was 99% (active); in experiment [3] (at 50.0 µM), 91% (active); in experiment [4] (setting [7]), 93% (active); in experiment [4] (setting [8]), 99% (active); in experiment [4] (at 50.0 µM), 86.8% (active). Moreover, the growth inhibition in experiment [5] (setting [7]) was 97% (active); in experiment [5] (setting [8]) it was 99% (active); in experiment [5] (at 50.0 µM), 93% (active); in experiment [6] (setting [7]) it was 95% (active); in experiment [6] (setting [8]), 98% (active); in experiment [6] (at 50.0 µM), 92.7% (active).
As to `COC(=O)c1nc(NC#N)[nH]c(=O)c1CCCCCc1cnc(NC#N)nc1`, the growth inhibition in experiment [1] (setting [7]) is -3%; in experiment [1] (setting [8]) it was 1%; in experiment [1] (at 50.0 µM) it was -2.4%; in experiment [2] (setting [7]), -2%; in experiment [2] (setting [8]) it was -2%; in experiment [2] (at 50.0 µM) it was 4.05%. Also, the growth inhibition was -1% in experiment [3] (setting [7]); 4% in experiment [3] (setting [8]); -3.25% in experiment [3] (at 50.0 µM); -4% in experiment [4] (setting [7]); 1% in experiment [4] (setting [8]); 7% in experiment [4] (at 50.0 µM). Besides, the growth inhibition in experiment [5] (setting [7]) was 0%; in experiment [5] (setting [8]), -1%; in experiment [5] (at 50.0 µM) it was -0.4%; in experiment [6] (setting [7]), 0%; in experiment [6] (setting [8]), -2%; in experiment [6] (at 50.0 µM), -6.1%.
For the molecule `Oc1ccc(-c2nnc(-c3ccccc3)nn2)cc1`, the growth inhibition in experiment [1] (setting [7]) is -154%; in experiment [1] (setting [8]) it was -160%; in experiment [1] (at 50.0 µM), 56.4%; in experiment [2] (setting [7]), -48%; in experiment [2] (setting [8]) it was -53%; in experiment [2] (at 50.0 µM), 8.95%. Further, the growth inhibition is -66% in experiment [3] (setting [7]); -63% in experiment [3] (setting [8]); -3.9% in experiment [3] (at 50.0 µM); -47% in experiment [4] (setting [7]); -66% in experiment [4] (setting [8]); -52.5% in experiment [4] (at 50.0 µM). The growth inhibition in experiment [5] (setting [7]) is -47%; in experiment [5] (setting [8]), -19%; in experiment [5] (at 50.0 µM) it was 58.5%; in experiment [6] (setting [7]), -121%; in experiment [6] (setting [8]), -147%; in experiment [6] (at 50.0 µM), -9.85%.
`Cc1ccc(O)c(C(C)(C)c2ccccc2)c1`: the growth inhibition is -8% in experiment [1] (setting [7]); 77% (active) in experiment [1] (setting [8]); 99.5% (active) in experiment [1] (at 50.0 µM); -5% in experiment [2] (setting [7]); 94% (active) in experiment [2] (setting [8]); 99.8% (active) in experiment [2] (at 50.0 µM). Further, the growth inhibition was -9% in experiment [3] (setting [7]); 43% in experiment [3] (setting [8]); 99.7% (active) in experiment [3] (at 50.0 µM); -6% in experiment [4] (setting [7]); 90% (active) in experiment [4] (setting [8]); 98.7% (active) in experiment [4] (at 50.0 µM). The growth inhibition in experiment [5] (setting [7]) is -49%; in experiment [5] (setting [8]) it was 95% (active); in experiment [5] (at 50.0 µM), 99.5% (active); in experiment [6] (setting [7]) it was -10%; in experiment [6] (setting [8]) it was 94% (active); in experiment [6] (at 50.0 µM), 99.3% (active).
In the case of `Clc1ccc(OCC(Cn2ccnc2)c2ccc(Cl)cc2)cc1` (stereo not given), the growth inhibition in experiment [1] (setting [7]) was 74% (active); in experiment [1] (setting [8]) it was 91% (active); in experiment [1] (at 50.0 µM), 99.8% (active); in experiment [2] (setting [7]), 55%; in experiment [2] (setting [8]), 80% (active); in experiment [2] (at 50.0 µM) it was 99.9% (active). In addition, the growth inhibition in experiment [3] (setting [7]) was 70% (active); in experiment [3] (setting [8]), 97% (active); in experiment [3] (at 50.0 µM) it was 99.8% (active); in experiment [4] (setting [7]), 60%; in experiment [4] (setting [8]), 89% (active); in experiment [4] (at 50.0 µM), 99.5% (active). In addition, the growth inhibition in experiment [5] (setting [7]) is 73% (active); in experiment [5] (setting [8]), 98% (active); in experiment [5] (at 50.0 µM), 99.8% (active); in experiment [6] (setting [7]) it was 64%; in experiment [6] (setting [8]), 97% (active); in experiment [6] (at 50.0 µM) it was 99.2% (active).
As for `COc1ccc(/C=C2/C(=O)NC3SC=C(c4cccc([N+](=O)[O-])c4)N23)cc1` (stereo not given), the growth inhibition in experiment [1] (setting [7]) was 8%; in experiment [1] (setting [8]), 6%; in experiment [1] (at 50.0 µM) it was 33%; in experiment [2] (setting [7]), 0%; in experiment [2] (setting [8]), 2%; in experiment [2] (at 50.0 µM), 10.9%. Further, the growth inhibition in experiment [3] (setting [7]) was -4%; in experiment [3] (setting [8]), -1%; in experiment [3] (at 50.0 µM) it was 32.6%; in experiment [4] (setting [7]), 34%; in experiment [4] (setting [8]) it was -23%; in experiment [4] (at 50.0 µM), 11.4%. The growth inhibition in experiment [5] (setting [7]) is 21%; in experiment [5] (setting [8]), 13%; in experiment [5] (at 50.0 µM) it was 62.9%; in experiment [6] (setting [7]), 5%; in experiment [6] (setting [8]), 23%; in experiment [6] (at 50.0 µM), 29.7%.
